Data on 13 compounds can be found in PubChem BioAssay AID651956 (Broad Institute, 2012).

Entries with a potency or affinity are not part of this list. Records with an inconclusive call do not appear. Activity calls are given as the source filed them.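 The calls were made as follows: active = in every test run, a fitted half-maximal concentration for signal decrease at or below twice the highest tested concentration; inconclusive = runs disagree, flat 30 to 70% decrease, or poor fit; inactive = the rest.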

This experiment is described as follows: miR-122 activators in hepatoma reporter cells, dose response, cell-based, Huh7 psiCHECK-miR122, Renilla luciferase, cherry-picked (AID 651956).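 Also: Renilla luciferase from a miR-122 sensor reporter so lower signal means miR-122 activation.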 The conditions noted are these: 48 h; series mostly up to 35 µM.
Regarding `CC(C)NC(=O)N1C[C@@H]2[C@H](c3ccccc31)[C@H](CO)N2Cc1ccccc1`, the outcome was inactive.

For the compound `CCC(=O)N1[C@H](CO)[C@H](c2ccccc2)[C@@H]1CN(C(C)C)S(C)(=O)=O`, the compound was called inactive.

For `CNC(=O)C[C@H]1CC[C@H]2[C@H](COc3ccc(NC(=O)c4cccc(F)c4)cc3C(=O)N2C)O1`, the compound was classed as inactive.

Turning to `CCC(=O)N1[C@H](CN(C)C(C)=O)[C@H](c2ccc(-c3cccnc3)cc2)[C@@H]1CO`, the call was inactive.

With `CN1C(=O)c2cc(NC(=O)c3cccs3)ccc2OC[C@@H]2O[C@@H](CC(=O)NCCN3CCCCC3)CC[C@@H]21`, the outcome was inactive.

As for `CN1C(=O)c2cc(NC(=O)Cc3ccccc3)ccc2OC[C@H]2O[C@H](CC(=O)O)CC[C@H]21`, the call was inactive.

Regarding `COCC(=O)N(C[C@@H]1N[C@H](CO)[C@H]1c1ccc(-c2cccnc2)cc1)C(C)C`, the result was inactive.

With `COc1ccc(CN2CCc3c([nH]c4ccccc34)C2)c(OC)c1C`, the compound was called inactive.

Take `CNC(=O)C[C@H]1CC[C@@H]2[C@H](COc3ccc(NC(=O)C(C)C)cc3C(=O)N2C)O1`: the call was inactive.

For the compound `C=CCNC(=S)NNC(=O)Cn1c(-c2ccccc2)cc(=O)n2ncnc12`, the compound was called inactive.

As for `COCCNC(=O)C[C@@H]1CC[C@@H]2[C@H](COc3ccc(NS(=O)(=O)c4ccc(Cl)cc4)cc3C(=O)N2C)O1`, the result was inactive.

`COC(=O)C[C@@H]1CC[C@H]2[C@@H](COc3ccc(NC(=O)c4ccc(C(F)(F)F)cc4)cc3C(=O)N2C)O1`: the call was inactive.

As to `C/C=C/c1ccc([C@H]2[C@@H](CO)N(C(=O)C3CC3)[C@H]2CNC(=O)NC(C)C)cc1`, the outcome was inactive.
